# Experimental data taken from PubChem BioAssay (EPA / NIEHS).
# Records with an inconclusive call do not appear. Active and inactive are the calls of the source. Rule for the calls: active = hit-call score of the fitted dose curve at least 0.9, where 1 is the maximum; inconclusive = response in the unintended direction; inactive = score below 0.9.
# Legend:
# [1] = target: human Janus Kinase 2 (Jak2), JAK2 (gene 3717) (UniProt O60674); assay: NVS_ENZ_hJak2: NovaScreen (NVS) Enzymatic Assay for human Janus Kinase 2 (Jak2) (AID 2283169)
# In short: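 Cell-free recombinant human JAK2 enzyme activity assay, fluorescence/electrophoretic mobility shift read 1 h after dosing. Screened in duplicate at 25 uM, then concentration-response up to 50 uM; activity as signal loss relative to DMSO.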
# [2] = target: human Matrix Metalloproteinase-7 (MMP7), MMP7 (gene 4316) (UniProt P09237); assay: NVS_ENZ_hMMP7: NovaScreen (NVS) Enzymatic Assay for human Matrix Metalloproteinase-7 (MMP7) (AID 2283183)
# Sequence of human Matrix Metalloproteinase-7 (MMP7), MMP7 (gene 4316) (P09237 whole entry, looked up): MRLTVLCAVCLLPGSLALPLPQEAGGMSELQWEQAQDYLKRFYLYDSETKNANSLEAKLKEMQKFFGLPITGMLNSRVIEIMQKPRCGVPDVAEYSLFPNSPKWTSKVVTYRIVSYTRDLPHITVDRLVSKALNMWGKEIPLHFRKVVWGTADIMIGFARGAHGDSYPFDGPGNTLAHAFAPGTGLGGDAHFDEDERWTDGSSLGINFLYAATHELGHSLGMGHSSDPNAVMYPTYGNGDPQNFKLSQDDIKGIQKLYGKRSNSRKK
# In short: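 Cell-free fluorescence enzymatic assay read 1 h after compound addition, activity loss analyzed against DMSO. Primary duplicate testing at 25 uM; compounds meeting threshold rerun in singleton concentration-response up to 50 uM.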
# [3] = target: Glycogen synthase kinase-3 beta (Homo sapiens) (UniProt P49841); assay: NVS_ENZ_hGSK3b: NovaScreen (NVS) Enzymatic Assay for human Glycogen Synthase Kinase-3 beta (GSK3b) (AID 2283165)
# Sequence of Glycogen synthase kinase-3 beta (Homo sapiens) (P49841 whole entry, looked up): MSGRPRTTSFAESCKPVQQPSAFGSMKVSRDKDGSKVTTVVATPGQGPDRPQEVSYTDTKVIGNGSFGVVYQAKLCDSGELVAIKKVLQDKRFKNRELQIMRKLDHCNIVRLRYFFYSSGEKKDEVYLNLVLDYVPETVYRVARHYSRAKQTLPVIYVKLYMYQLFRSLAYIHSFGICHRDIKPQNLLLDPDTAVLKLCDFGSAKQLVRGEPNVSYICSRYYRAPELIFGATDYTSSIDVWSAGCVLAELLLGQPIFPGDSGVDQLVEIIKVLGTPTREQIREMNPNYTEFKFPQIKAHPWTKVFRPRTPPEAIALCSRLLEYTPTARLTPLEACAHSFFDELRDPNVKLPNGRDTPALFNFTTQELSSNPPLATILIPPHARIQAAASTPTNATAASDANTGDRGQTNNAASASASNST
# In short: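 Recombinant enzyme with specific fluorescent substrate, 1 h, product separated by electrophoretic mobility shift. Primary duplicate screen at 25 uM; actives (e.g. 30% inhibition) followed in singleton concentration-response to 50 uM. Signal loss fitted versus DMSO.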
# [4] = target: human Insulin Receptor (InsR), INSR (gene 3643) (UniProt P06213); assay: NVS_ENZ_hInsR: NovaScreen (NVS) Enzymatic Assay for human Insulin Receptor (InsR) (AID 2283168)
# In short: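 Fluorescent substrate phosphorylation by recombinant kinase, product resolved by electrophoretic mobility shift, read 1 h after dosing. Screened in duplicate at 25 uM; hits (e.g., 30% inhibition) run in concentration-response to 50 uM; DMSO as baseline.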
# [5] = target: human Mitogen- and Stress-activated Protein Kinase-1 (Msk1), RPS6KA5 (gene 9252) (UniProt O75582); assay: NVS_ENZ_hMsk1: NovaScreen (NVS) Enzymatic Assay for human Mitogen- and Stress-activated Protein Kinase-1 (Msk1) (AID 2283187)
# In short: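 Recombinant kinase with fluorescent substrate; product separated by electrophoretic mobility shift, read 1 h after dosing. Screened in duplicate at 25 uM; hits (e.g. ≥30% inhibition) tested in concentration–response up to 50 uM. DMSO baseline.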
# [6] = target: human Phosphodiesterase 5 (PDE5), PDE5A (gene 8654) (UniProt O76074); assay: NVS_ENZ_hPDE5: NovaScreen (NVS) Enzymatic Assay for human Phosphodiesterase 5 (PDE5) (AID 2283194)
# In short: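 Recombinant human PDE5 with specific substrate, read 1 h after dosing by fluorescence with electrophoretic mobility-shift separation of substrate and product. Initial single-concentration duplicate screen at 25 uM, actives followed in concentration series; loss of activity versus DMSO.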
# [7] = target: human Phosphoinositide 3-kinase alpha (PI3Ka), PIK3CA (gene 5290) (UniProt P42336); assay: NVS_ENZ_hPI3Ka: NovaScreen (NVS) Enzymatic Assay for human Phosphoinositide 3-kinase alpha (PI3Ka) (AID 2283196)
# In short: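 Recombinant human PI3Kα with fluorescent substrate, 1 h, product separated by electrophoretic mobility shift; 25 uM duplicate screen, hits (e.g., 30% inhibition) retested singly up to 50 uM; loss of signal vs DMSO.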
# [8] = target: human Matrix Metalloproteinase-3 (MMP3), MMP3 (gene 4314) (UniProt P08254); assay: NVS_ENZ_hMMP3: NovaScreen (NVS) Enzymatic Assay for human Matrix Metalloproteinase-3 (MMP3) (AID 2283185)
# Sequence of human Matrix Metalloproteinase-3 (MMP3), MMP3 (gene 4314) (P08254 whole entry, looked up): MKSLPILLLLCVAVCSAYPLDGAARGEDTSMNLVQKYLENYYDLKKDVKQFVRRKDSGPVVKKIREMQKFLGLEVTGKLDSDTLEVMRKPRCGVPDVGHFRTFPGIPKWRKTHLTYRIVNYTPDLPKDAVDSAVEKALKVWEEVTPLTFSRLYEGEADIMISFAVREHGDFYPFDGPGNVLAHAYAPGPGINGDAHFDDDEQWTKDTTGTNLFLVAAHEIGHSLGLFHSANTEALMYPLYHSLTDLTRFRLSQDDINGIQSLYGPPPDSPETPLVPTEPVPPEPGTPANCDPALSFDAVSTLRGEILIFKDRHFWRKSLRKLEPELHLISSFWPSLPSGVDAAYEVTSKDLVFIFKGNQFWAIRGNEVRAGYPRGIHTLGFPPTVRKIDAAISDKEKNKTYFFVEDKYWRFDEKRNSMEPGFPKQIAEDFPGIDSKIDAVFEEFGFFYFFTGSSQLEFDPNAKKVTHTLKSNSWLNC
# In short: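 Cell-free recombinant human MMP3 activity, fluorescence intensity read 1 h after dosing. Primary screen duplicate at 25 uM, actives retested in concentration series; loss of signal vs DMSO baseline.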
# [9] = target: human Phosphodiesterase 10 (PDE10), PDE10A (gene 10846) (UniProt Q9Y233); assay: NVS_ENZ_hPDE10: NovaScreen (NVS) Enzymatic Assay for human Phosphodiesterase 10 (PDE10) (AID 2283195)
# Sequence of human Phosphodiesterase 10 (PDE10), PDE10A (gene 10846) (Q9Y233 whole entry, looked up): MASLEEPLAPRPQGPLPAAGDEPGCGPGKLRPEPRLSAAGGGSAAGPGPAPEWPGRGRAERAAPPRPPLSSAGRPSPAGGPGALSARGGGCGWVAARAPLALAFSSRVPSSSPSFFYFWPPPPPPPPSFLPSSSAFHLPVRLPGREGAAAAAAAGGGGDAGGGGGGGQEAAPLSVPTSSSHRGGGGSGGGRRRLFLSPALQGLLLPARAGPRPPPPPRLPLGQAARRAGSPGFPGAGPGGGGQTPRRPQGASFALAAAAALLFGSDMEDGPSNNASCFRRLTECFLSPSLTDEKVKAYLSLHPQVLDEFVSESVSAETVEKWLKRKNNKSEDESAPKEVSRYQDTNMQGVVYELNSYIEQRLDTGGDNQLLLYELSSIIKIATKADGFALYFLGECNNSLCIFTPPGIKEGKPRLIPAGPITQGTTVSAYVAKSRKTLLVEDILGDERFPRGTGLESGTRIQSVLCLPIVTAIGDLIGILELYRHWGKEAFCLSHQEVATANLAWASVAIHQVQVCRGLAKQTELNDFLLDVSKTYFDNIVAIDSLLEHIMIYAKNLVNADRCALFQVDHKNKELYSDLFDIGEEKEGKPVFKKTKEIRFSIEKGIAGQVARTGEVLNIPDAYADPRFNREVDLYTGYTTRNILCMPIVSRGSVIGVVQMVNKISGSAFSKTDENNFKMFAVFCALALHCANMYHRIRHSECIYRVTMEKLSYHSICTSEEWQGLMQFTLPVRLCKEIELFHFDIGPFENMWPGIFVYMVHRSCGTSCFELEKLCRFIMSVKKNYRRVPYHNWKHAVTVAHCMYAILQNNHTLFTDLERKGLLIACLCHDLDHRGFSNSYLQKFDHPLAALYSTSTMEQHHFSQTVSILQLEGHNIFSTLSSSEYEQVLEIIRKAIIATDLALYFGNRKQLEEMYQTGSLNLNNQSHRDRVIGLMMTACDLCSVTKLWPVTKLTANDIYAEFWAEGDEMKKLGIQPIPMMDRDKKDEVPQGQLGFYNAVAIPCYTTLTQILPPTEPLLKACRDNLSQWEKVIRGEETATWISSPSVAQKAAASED
# In short: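 PDE10A, cell-free; 1 h incubation; fluorescence intensity + electrophoretic mobility shift separating substrate/product; DMSO = baseline; 25 uM duplicate primary, CRC up to 50 uM.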
# [10] = target: human Protein Phosphatase, Mg2+/Mn2+ Dependent 1A (PPM1A), PPM1A (gene 5494) (UniProt P35813); assay: NVS_ENZ_hPPM1A: NovaScreen (NVS) Enzymatic Assay for human Protein Phosphatase, Mg2+/Mn2+ Dependent 1A (PPM1A) (AID 2283198)
# Sequence of human Protein Phosphatase, Mg2+/Mn2+ Dependent 1A (PPM1A), PPM1A (gene 5494) (P35813 whole entry, looked up): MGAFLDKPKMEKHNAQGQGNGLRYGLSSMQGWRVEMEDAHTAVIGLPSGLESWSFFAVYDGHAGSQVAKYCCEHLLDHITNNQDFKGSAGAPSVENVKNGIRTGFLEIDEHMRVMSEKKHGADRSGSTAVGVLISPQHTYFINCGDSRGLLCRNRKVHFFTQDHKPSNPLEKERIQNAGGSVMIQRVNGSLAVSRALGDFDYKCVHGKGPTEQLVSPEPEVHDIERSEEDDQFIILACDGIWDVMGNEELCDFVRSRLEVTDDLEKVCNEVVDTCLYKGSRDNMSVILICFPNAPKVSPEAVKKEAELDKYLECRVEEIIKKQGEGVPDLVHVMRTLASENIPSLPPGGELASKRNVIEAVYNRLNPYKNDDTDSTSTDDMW
# In short: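 Cell-free recombinant PPM1A phosphatase assay with fluorescent substrate, read 1 h after dosing by electrophoretic mobility shift. Chemicals screened in duplicate at 25 uM, then in concentration-response up to 50 uM; loss of activity versus DMSO.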
# [11] = target: human Phosphodiesterase 4A1 (PDE4A1), PDE4A (gene 5141) (UniProt P27815); assay: NVS_ENZ_hPDE4A1: NovaScreen (NVS) Enzymatic Assay for human Phosphodiesterase 4A1 (PDE4A1) (AID 2283191)
# Sequence of human Phosphodiesterase 4A1 (PDE4A1), PDE4A (gene 5141) (P27815 whole entry, looked up): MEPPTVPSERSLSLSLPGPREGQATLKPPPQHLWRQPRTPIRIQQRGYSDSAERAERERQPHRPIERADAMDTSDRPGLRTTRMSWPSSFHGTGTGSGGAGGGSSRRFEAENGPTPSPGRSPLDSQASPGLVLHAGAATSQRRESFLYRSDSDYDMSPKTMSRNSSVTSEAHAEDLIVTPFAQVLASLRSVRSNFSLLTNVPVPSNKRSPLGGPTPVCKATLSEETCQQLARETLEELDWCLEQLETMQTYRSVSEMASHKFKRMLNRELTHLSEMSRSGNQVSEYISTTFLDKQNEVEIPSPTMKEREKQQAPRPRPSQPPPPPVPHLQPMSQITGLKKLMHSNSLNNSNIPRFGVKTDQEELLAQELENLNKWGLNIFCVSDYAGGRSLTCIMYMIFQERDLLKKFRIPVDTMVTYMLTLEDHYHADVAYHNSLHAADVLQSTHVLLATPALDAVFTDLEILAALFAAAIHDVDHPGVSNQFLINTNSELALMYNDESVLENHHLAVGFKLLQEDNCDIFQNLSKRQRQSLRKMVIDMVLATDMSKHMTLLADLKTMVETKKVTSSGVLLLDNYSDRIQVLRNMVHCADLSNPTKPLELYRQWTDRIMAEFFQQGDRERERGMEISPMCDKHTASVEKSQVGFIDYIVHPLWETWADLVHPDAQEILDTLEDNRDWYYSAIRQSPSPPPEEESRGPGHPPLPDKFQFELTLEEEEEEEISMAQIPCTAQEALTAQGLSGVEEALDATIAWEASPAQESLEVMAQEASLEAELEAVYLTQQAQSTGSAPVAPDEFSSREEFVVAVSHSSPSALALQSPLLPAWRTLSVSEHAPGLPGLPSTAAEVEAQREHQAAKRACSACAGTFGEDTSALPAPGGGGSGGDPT
# In short: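 Cell-free recombinant human PDE4A1 with fluorescent substrate; product separated by electrophoretic mobility shift, 1 h. Screened at 25 uM, then up to 50 uM in concentration-response; loss of signal fitted against DMSO.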
# [12] = target: human MAP Kinase-Activated Protein Kinase 2 (MAPKAPK2), MAPKAPK2 (gene 9261) (UniProt P49137); assay: NVS_ENZ_hMAPKAPK2: NovaScreen (NVS) Enzymatic Assay for human MAP Kinase-Activated Protein Kinase 2 (MAPKAPK2) (AID 2283178)
# Sequence of human MAP Kinase-Activated Protein Kinase 2 (MAPKAPK2), MAPKAPK2 (gene 9261) (P49137 whole entry, looked up): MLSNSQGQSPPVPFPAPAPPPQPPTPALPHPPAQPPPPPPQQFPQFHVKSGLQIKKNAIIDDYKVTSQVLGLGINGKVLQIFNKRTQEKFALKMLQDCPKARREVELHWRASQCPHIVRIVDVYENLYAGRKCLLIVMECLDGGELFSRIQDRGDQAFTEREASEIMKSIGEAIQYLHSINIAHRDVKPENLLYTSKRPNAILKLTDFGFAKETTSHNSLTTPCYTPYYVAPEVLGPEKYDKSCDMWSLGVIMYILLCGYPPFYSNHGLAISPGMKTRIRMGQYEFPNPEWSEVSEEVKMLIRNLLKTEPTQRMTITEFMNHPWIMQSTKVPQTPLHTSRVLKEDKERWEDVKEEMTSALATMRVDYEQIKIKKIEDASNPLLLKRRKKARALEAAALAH
# In short: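 Cell-free recombinant human MAPKAPK2 activity measured by fluorescence with electrophoretic mobility shift separation of substrate and product, 1 hr after dosing. Loss of signal versus DMSO; primary screen at 25 uM, concentration-response up to 50 uM.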
# [13] = target: Serine/threonine-protein phosphatase PP1-alpha catalytic subunit (Homo sapiens) (UniProt P62136); assay: NVS_ENZ_hPPP1CA: NovaScreen (NVS) Enzymatic Assay for human Protein Phosphatase 1 Aatalytic subunit Alpha (PPP1CA) (AID 2283200)
# Sequence of Serine/threonine-protein phosphatase PP1-alpha catalytic subunit (Homo sapiens) (P62136 whole entry, looked up): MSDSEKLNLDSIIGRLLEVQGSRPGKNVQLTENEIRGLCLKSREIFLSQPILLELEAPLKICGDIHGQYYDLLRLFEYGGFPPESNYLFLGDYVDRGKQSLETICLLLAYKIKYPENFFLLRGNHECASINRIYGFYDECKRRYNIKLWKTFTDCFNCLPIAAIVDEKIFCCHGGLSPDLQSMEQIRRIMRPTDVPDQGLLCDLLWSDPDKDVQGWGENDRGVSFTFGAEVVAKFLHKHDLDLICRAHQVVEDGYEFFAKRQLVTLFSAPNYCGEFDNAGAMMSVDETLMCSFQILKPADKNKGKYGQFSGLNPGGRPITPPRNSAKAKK
# In short: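 Recombinant enzyme activity read by fluorescence with electrophoretic mobility shift separating substrate from product, 1.33 h after dosing; loss of signal vs DMSO baseline. Primary screen in duplicate at 25 uM; actives retested in concentration-response up to 50 uM.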
# [14] = target: human Protein Tyrosine Phosphatase Non-receptor Type 1 (PTPN1), PTPN1 (gene 5770) (UniProt P18031); assay: NVS_ENZ_hPTPN1: NovaScreen (NVS) Enzymatic Assay for human Protein Tyrosine Phosphatase Non-receptor Type 1 (PTPN1) (AID 2283201)
# In short: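 Cell-free fluorogenic-substrate activity assay on recombinant enzyme, read 1.33 h after dosing by fluorescence and electrophoretic mobility shift; loss of signal vs DMSO baseline. Primary screen in duplicate at 25 uM, hits then run in concentration-response up to 50 uM.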
# [15] = target: Collagenase 3 (Homo sapiens) (UniProt P45452); assay: NVS_ENZ_hMMP13: NovaScreen (NVS) Enzymatic Assay for human Matrix Metalloproteinase-13 (MMP13) (AID 2283182)
# In short: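 Recombinant MMP13 cleaving fluorescent substrate, cell-free, measured 1 h after dosing. Primary duplicate screen at 25 uM; actives tested in concentration-response up to 50 uM; loss of signal relative to DMSO.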
# [16] = target: human Matrix Metalloproteinase-2 (MMP2), MMP2 (gene 4313) (UniProt P08253); assay: NVS_ENZ_hMMP2: NovaScreen (NVS) Enzymatic Assay for human Matrix Metalloproteinase-2 (MMP2) (AID 2283184)
# Sequence of human Matrix Metalloproteinase-2 (MMP2), MMP2 (gene 4313) (P08253 whole entry, looked up): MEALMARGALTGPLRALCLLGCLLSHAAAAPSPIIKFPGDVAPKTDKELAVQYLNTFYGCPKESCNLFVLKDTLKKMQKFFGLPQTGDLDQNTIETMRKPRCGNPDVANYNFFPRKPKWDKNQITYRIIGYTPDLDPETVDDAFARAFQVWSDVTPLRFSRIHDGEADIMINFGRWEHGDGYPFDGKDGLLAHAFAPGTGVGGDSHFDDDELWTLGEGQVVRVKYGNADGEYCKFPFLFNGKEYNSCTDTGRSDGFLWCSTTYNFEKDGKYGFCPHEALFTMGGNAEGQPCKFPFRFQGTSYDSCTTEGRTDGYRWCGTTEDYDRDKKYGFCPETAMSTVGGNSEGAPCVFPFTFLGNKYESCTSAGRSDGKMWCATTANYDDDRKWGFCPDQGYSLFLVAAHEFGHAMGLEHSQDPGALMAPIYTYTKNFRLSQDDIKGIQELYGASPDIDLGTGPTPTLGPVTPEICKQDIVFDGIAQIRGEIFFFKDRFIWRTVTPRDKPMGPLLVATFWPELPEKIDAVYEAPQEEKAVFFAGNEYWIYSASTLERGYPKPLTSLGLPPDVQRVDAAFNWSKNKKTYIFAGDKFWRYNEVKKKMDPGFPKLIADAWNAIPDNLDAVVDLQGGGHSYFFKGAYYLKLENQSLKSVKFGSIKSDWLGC
# In short: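 Cell-free recombinant MMP2 activity with a fluorescent substrate, read 1 h after dosing. Primary screen in duplicate at 25 uM; actives then run in concentration series; loss of signal fitted versus DMSO.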
# [17] = target: cAMP-dependent protein kinase catalytic subunit alpha (Homo sapiens) (UniProt P17612); assay: NVS_ENZ_hPKA: NovaScreen (NVS) Enzymatic Assay for human Protein Kinase A (PKA) (AID 2283192)
# In short: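 Recombinant human PKA with specific fluorescent substrate, product separated by electrophoretic mobility shift, read 1 h after dosing. Primary screen at 25 uM in duplicate; actives then run in concentration-response up to 50 uM, activity relative to DMSO.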
smiles,measurement,setting,value
Cc1oc(-c2ccccc2)nc1CCOc1cccc2c1ccn2CCC(=O)O,outcome,[1],inactive
same,outcome,[2],inactive
CCc1c(C(=O)NN2CCCCC2)nn(-c2ccc(Cl)cc2Cl)c1-c1ccc(Br)cc1,outcome,[3],inactive
same,outcome,[4],inactive
same,outcome,[5],inactive
same,outcome,[6],inactive
same,outcome,[7],inactive
O=[N+]([O-])C(CO)(CO)CO,outcome,[3],inactive
same,outcome,[2],inactive
NCC1(Cc2noc(=O)[nH]2)CCCCC1,outcome,[8],inactive
same,outcome,[9],inactive
Nc1ccc(S(=O)(=O)c2ccc(N)cc2)cc1,outcome,[2],inactive
Cc1ccc(C)c(C)c1,outcome,[6],inactive
CC(C)(C)c1cc(O)c(C(C)(C)C)cc1O,outcome,[2],inactive
same,outcome,[10],inactive
CNCc1cc(F)ccc1Oc1ccc(Cl)c(Cl)c1,outcome,[11],inactive
same,outcome,[9],inactive
Nc1ccc2c(c1)C(=O)c1ccccc1C2=O,AC50,[12],16.5 µM (active)
same,AC50,[8],31.6 µM (active)
same,outcome,[13],inactive
Cc1cc(NC(=O)C(=O)O)cc(C)c1Oc1ccc(O)c2c1CCC2,AC50,[6],8.94 µM (active)
same,outcome,[10],inactive
C1CCC(SSC2CCCCC2)CC1,outcome,[14],inactive
Cc1c(C(=O)O)c(O)cc2c1C(=O)c1c(O)c([C@@H]3O[C@H](CO)[C@@H](O)[C@H](O)[C@H]3O)c(O)c(O)c1C2=O,outcome,[11],inactive
CN[C@H]1CC[C@@H](c2ccc(Cl)c(Cl)c2)c2ccc(S(N)(=O)=O)cc21,AC50,[15],2.36 µM (active)
same,outcome,[2],inactive
same,outcome,[8],inactive
same,outcome,[10],inactive
COCCOC[C@H](CC1(C(=O)NC2CCC(C(=O)O)CC2)CCCC1)C(=O)Oc1ccc2c(c1)CCC2 (stereo partly drawn),AC50,[15],17.3 µM (active)
same,AC50,[16],19.8 µM (active)
CCCCN(CCCC)CCCC,outcome,[13],inactive
COc1cc(-c2nc(NC(=O)c3cc4cc(C)cc(C)c4n3CC(=O)O)sc2CCC2CCCCC2)c(OC)cc1Cl,AC50,[12],6.49 µM (active)
same,AC50,[13],1.42 µM (active)
Cc1ccc2ncccc2c1,outcome,[16],inactive
CN1CCN(Cc2cc(-c3ccc4[nH]c(=O)oc4c3)co2)[C@@H](c2ccc(F)cc2)C1,AC50,[15],7.74 µM (active)
same,outcome,[2],inactive
same,outcome,[8],inactive
CCCCCCC(=O)OCC,outcome,[2],inactive
same,outcome,[10],inactive
Cc1cccc([N+](=O)[O-])c1C,AC50,[15],2.06 µM (active)
CCOC(=O)CCC(=O)OCC,outcome,[12],inactive
CNC(=O)[C@H]1O[C@@H](n2cnc3c(NCc4cc(Cl)ccc4OCc4cc(C)no4)ncnc32)[C@H](O)[C@@H]1N,outcome,[2],inactive
same,outcome,[8],inactive
same,outcome,[17],inactive
same,outcome,[6],inactive
c1cc(-c2ccncc2)ccn1,outcome,[15],inactive
CC=Cc1ccc(O)c(OC)c1,outcome,[2],inactive
same,outcome,[6],inactive
O=C(N[C@@H](Cc1ccccc1)[C@@H](O)C(=O)N1C[C@@H](O)[C@@H](O)C1)c1cc2cc(Cl)ccc2[nH]1,outcome,[11],inactive
same,outcome,[6],inactive
CC1(C)NC(=O)NC1=O,outcome,[13],inactive
O=c1[nH]cc(F)c(=O)[nH]1,outcome,[6],inactive
same,outcome,[10],inactive
Oc1ccc2c(c1)OC[C@@H](N1CCC(O)(c3ccc(F)cc3)CC1)[C@H]2O,outcome,[10],inactive
Cc1cc(=O)[nH]c(=S)[nH]1,outcome,[10],inactive
OC[C@@H](O)[C@@H](O)[C@H](O)[C@H](O)CO,outcome,[2],inactive
C[Si]1(C)O[Si](C)(C)O[Si](C)(C)O[Si](C)(C)O1,outcome,[2],inactive
same,outcome,[16],inactive
same,outcome,[8],inactive
Cc1nc(C)nc(N2C[C@@H](C)N(c3ccnc([C@@H](C)O)n3)[C@@H](C)C2)n1,AC50,[16],7.26 µM (active)
Cc1cccc(C)c1O,outcome,[6],inactive
CCCCCCCCCCCC(=O)OC,outcome,[2],inactive
COc1cc(S(=O)(=O)O)c(C)cc1N=Nc1c(O)ccc2cc(S(=O)(=O)O)ccc12,AC50,[8],19.2 µM (active)
